{"source": "the supplement of paper PMC8728848", "binders": {"B1": {"name": "PfulAvr4 (Pseudocercospora fuligena) (protein)", "chain": "HHHHHHDYKDDDDKTYVQDKTPAFVCPAADIKTTKCLGPKDCLYPSPKTCNGYIQCSPADDSYLTGIIHEMPCPSGLLWNDNKKWCDWPENTTCGLVKSAGATEVDATKQGPTPGKYHG"}}, "test_in_all_cases": "glycan array binding signal (z-score within array); higher = stronger binding", "conditions_in_all_cases": "glycan notation: IUPAC condensed, linker removed", "key": {"[1]": {"biological_target": "Fuc(a1-2)Gal(b1-3)GalNAc(b1-3)Gal", "summary_of_the_method": "(§1)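 The Consortium for Functional Glycomics database supplied 3228 glycan arrays, of which those lacking an available protein sequence were dropped. The binding signal, a within-array Z-score, was averaged across arrays of the same protein sequence and across linkers. Negative scores can be read as non-binding.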"}, "[2]": {"biological_target": "Fuc(a1-2)Gal(b1-3)[Fuc(a1-4)]GlcNAc(b1-2)Man(a1-3)[Fuc(a1-2)Gal(b1-3)[Fuc(a1-4)]GlcNAc(b1-2)Man(a1-3)]Man(b1-4)GlcNAc(b1-4)GlcNAc", "summary_of_the_method": "as §1"}, "[3]": {"biological_target": "Fuc(a1-2)Gal(b1-3)[Fuc(a1-4)]GlcNAc(b1-3)[Gal(b1-4)GlcNAc(b1-6)]Gal(b1-4)Glc", "summary_of_the_method": "as §1"}, "[4]": {"biological_target": "Fuc(a1-2)Gal(b1-4)GlcNAc(b1-3)[Fuc(a1-3)[Gal(b1-4)]GlcNAc(b1-6)]Gal(b1-4)Glc", "summary_of_the_method": "as §1"}, "[5]": {"biological_target": "Fuc(a1-2)Gal(b1-4)[Fuc(a1-3)]GlcNAc", "summary_of_the_method": "as §1"}, "[6]": {"biological_target": "Fuc(a1-2)Gal(b1-4)[Fuc(a1-3)]GlcNAc(b1-2)[Fuc(a1-2)Gal(b1-4)[Fuc(a1-3)]GlcNAc(b1-4)]Man(a1-3)[Fuc(a1-2)Gal(b1-4)[Fuc(a1-3)]GlcNAc(b1-2)Man(a1-6)]Man(b1-4)GlcNAc(b1-4)GlcNAc", "summary_of_the_method": "as §1"}, "[7]": {"biological_target": "Fuc(a1-2)[Gal(a1-3)]Gal(b1-3)GlcNAc(b1-2)Man(a1-3)[Fuc(a1-2)[Gal(a1-3)]Gal(b1-3)GlcNAc(b1-2)Man(a1-6)]Man(b1-4)GlcNAc(b1-4)GlcNAc", "summary_of_the_method": "as §1"}, "[8]": {"biological_target": "Fuc(a1-2)[Gal(a1-3)]Gal(b1-4)GlcNAc(b1-6)GalNAc", "summary_of_the_method": "as §1"}, "[9]": {"biological_target": "Fuc(a1-2)[GalNAc(a1-3)]Gal", "summary_of_the_method": "as §1"}, "[10]": {"biological_target": "Fuc(a1-2)[GalNAc(a1-3)]Gal(b1-3)GalNAc(a1-3)[Fuc(a1-2)]Gal(b1-4)GlcNAc", "summary_of_the_method": "as §1"}, "[11]": {"biological_target": "Fuc(a1-2)[GalNAc(a1-3)]Gal(b1-3)GlcNAc(b1-3)GalNAc", "summary_of_the_method": "as §1"}, "[12]": {"biological_target": "Fuc(a1-2)[GalNAc(a1-3)]Gal(b1-4)GlcNAc", "summary_of_the_method": "as §1"}, "[13]": {"biological_target": "Fuc(a1-2)[GalNAc(a1-3)]Gal(b1-4)GlcNAc(b1-3)[Fuc(a1-2)[GalNAc(a1-3)]Gal(b1-4)GlcNAc(b1-6)]GalNAc", "summary_of_the_method": "as §1"}, "[14]": {"biological_target": "Fuc(a1-2)[GalNAc(a1-3)]Gal(b1-4)GlcNAc(b1-6)GalNAc", "summary_of_the_method": "as §1"}, "[15]": {"biological_target": "Fuc(a1-2)[GalNAc(a1-4)]Gal(b1-4)GlcNAc", "summary_of_the_method": "as §1"}, "Gal(a1-3)Gal(b1-4)GlcNAc": {"biological_target": "Gal(a1-3)Gal(b1-4)GlcNAc", "summary_of_the_method": "as §1"}, "Gal(b1-2)Gal": {"biological_target": "Gal(b1-2)Gal", "summary_of_the_method": "as §1"}, "[16]": {"biological_target": "Gal(b1-3)GalNAc(b1-3)Gal(a1-4)Gal(b1-4)Glc", "summary_of_the_method": "as §1"}, "[17]": {"biological_target": "Gal(b1-3)GlcNAc(b1-2)Man(a1-3)[GlcNAc(b1-4)][Gal(b1-3)GlcNAc(b1-2)Man(a1-6)]Man(b1-4)GlcNAc(b1-4)GlcNAc", "summary_of_the_method": "as §1"}, "[18]": {"biological_target": "Gal(b1-3)GlcNAc(b1-3)GalNAc", "summary_of_the_method": "as §1"}, "[19]": {"biological_target": "Gal(b1-3)[Fuc(a1-4)]GlcNAc(b1-2)Man(a1-3)[Gal(b1-3)[Fuc(a1-4)]GlcNAc(b1-2)Man(a1-6)]Man(b1-4)GlcNAc(b1-4)[Fuc(a1-6)]GlcNAc", "summary_of_the_method": "as §1"}, "[20]": {"biological_target": "Gal(b1-3)[Neu5Ac(a2-6)]GalNAc", "summary_of_the_method": "as §1"}, "[21]": {"biological_target": "Gal(b1-4)GalNAc(b1-3)[Fuc(a1-2)]Gal(b1-4)GlcNAc", "summary_of_the_method": "as §1"}, "[22]": {"biological_target": "Gal(b1-4)GlcNAc(b1-2)Man(a1-3)[Man(a1-6)]Man(b1-4)GlcNAc(b1-4)GlcNAc", "summary_of_the_method": "as §1"}, "[23]": {"biological_target": "Gal(b1-4)GlcNAc(b1-2)Man(a1-6)[GlcNAc(b1-2)Man(a1-3)]Man(b1-4)GlcNAc(b1-4)GlcNAc", "summary_of_the_method": "as §1"}, "[24]": {"biological_target": "Gal(b1-4)GlcNAc(b1-3)Gal(b1-3)GlcNAc", "summary_of_the_method": "as §1"}, "[25]": {"biological_target": "Gal(b1-4)GlcNAc(b1-3)Gal(b1-4)GlcNAc(b1-2)[Gal(b1-4)GlcNAc(b1-3)Gal(b1-4)GlcNAc(b1-6)]Man(a1-6)[Gal(b1-4)GlcNAc(b1-3)Gal(b1-4)GlcNAc(b1-2)Man(a1-3)]Man(b1-4)GlcNAc(b1-4)GlcNAc", "summary_of_the_method": "as §1"}, "[26]": {"biological_target": "Gal(b1-4)GlcNAc(b1-3)Gal(b1-4)GlcNAc(b1-2)[Gal(b1-4)GlcNAc(b1-3)Gal(b1-4)GlcNAc(b1-6)]Man(a1-6)[Gal(b1-4)GlcNAc(b1-3)Gal(b1-4)GlcNAc(b1-2)Man(a1-3)]Man(b1-4)GlcNAc(b1-4)[Fuc(a1-6)]GlcNAc", "summary_of_the_method": "as §1"}, "[27]": {"biological_target": "Gal(b1-4)GlcNAc(b1-3)Gal(b1-4)GlcNAc(b1-3)Gal(b1-4)GlcNAc(b1-3)Gal(b1-4)GlcNAc(b1-3)Gal(b1-4)GlcNAc(b1-2)Man(a1-3)[Gal(b1-4)GlcNAc(b1-3)Gal(b1-4)GlcNAc(b1-3)Gal(b1-4)GlcNAc(b1-3)Gal(b1-4)GlcNAc(b1-3)Gal(b1-4)GlcNAc(b1-2)Man(a1-6)]Man(b1-4)GlcNAc(b1-4)[Fuc(a1-6)]GlcNAc", "summary_of_the_method": "as §1"}}, "note": "Only a selection was taken, and the strongest signals are over-represented in it overall."}
{"binder": "B1", "values": [{"measurement": "glycan array binding signal (z-score)", "setting": "[1]", "value": -0.098}, {"measurement": "glycan array binding signal (z-score)", "setting": "[2]", "value": 1.42}, {"measurement": "glycan array binding signal (z-score)", "setting": "[3]", "value": -0.112}, {"measurement": "glycan array binding signal (z-score)", "setting": "[4]", "value": -0.102}, {"measurement": "glycan array binding signal (z-score)", "setting": "[5]", "value": -0.091}, {"measurement": "glycan array binding signal (z-score)", "setting": "[6]", "value": 0.683}, {"measurement": "glycan array binding signal (z-score)", "setting": "[7]", "value": -0.05}, {"measurement": "glycan array binding signal (z-score)", "setting": "[8]", "value": -0.112}, {"measurement": "glycan array binding signal (z-score)", "setting": "[9]", "value": -0.132}, {"measurement": "glycan array binding signal (z-score)", "setting": "[10]", "value": 1.31}, {"measurement": "glycan array binding signal (z-score)", "setting": "[11]", "value": -0.06}, {"measurement": "glycan array binding signal (z-score)", "setting": "[12]", "value": -0.151}, {"measurement": "glycan array binding signal (z-score)", "setting": "[13]", "value": -0.133}, {"measurement": "glycan array binding signal (z-score)", "setting": "[14]", "value": -0.129}, {"measurement": "glycan array binding signal (z-score)", "setting": "[15]", "value": -0.135}, {"measurement": "glycan array binding signal (z-score)", "setting": "Gal(a1-3)Gal(b1-4)GlcNAc", "value": -0.07}, {"measurement": "glycan array binding signal (z-score)", "setting": "Gal(b1-2)Gal", "value": -0.01}, {"measurement": "glycan array binding signal (z-score)", "setting": "[16]", "value": -0.044}, {"measurement": "glycan array binding signal (z-score)", "setting": "[17]", "value": 0.682}, {"measurement": "glycan array binding signal (z-score)", "setting": "[18]", "value": -0.105}, {"measurement": "glycan array binding signal (z-score)", "setting": "[19]", "value": 0.612}, {"measurement": "glycan array binding signal (z-score)", "setting": "[20]", "value": 0.215}, {"measurement": "glycan array binding signal (z-score)", "setting": "[21]", "value": -0.141}, {"measurement": "glycan array binding signal (z-score)", "setting": "[22]", "value": 1.71}, {"measurement": "glycan array binding signal (z-score)", "setting": "[23]", "value": -0.136}, {"measurement": "glycan array binding signal (z-score)", "setting": "[24]", "value": -0.04}, {"measurement": "glycan array binding signal (z-score)", "setting": "[25]", "value": 1.38}, {"measurement": "glycan array binding signal (z-score)", "setting": "[26]", "value": -0.13}, {"measurement": "glycan array binding signal (z-score)", "setting": "[27]", "value": 0.048}]}
